Compound activity from PubChem.
Epigenetic derep: derepresses silenced GFP reporter in murine cells. Potency, µM (top dose mostly 53.9 µM), hits mostly activators. 280,000 compounds, 0.2% hits. murine LDR cells, GFP reporter derepression, 30 h; also: nearly all actives have a fitted effect of over 60% in size
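Derepression of a silenced CMV-GFP reporter in murine LDR cells is scored by enumerating GFP-positive cells with a laser-scanning microplate cytometer after 30 hours of treatment at 37 C.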
Vif-A3G inh: inhibitors of Vif-APOBEC3G interaction; Q9HC16; HeLa A3G-eYFP + Vif (tagged APOBEC3G with the HIV-1 protein that degrades it), YFP fluorescence, overnight; 410,000 compounds, 0.076% hits; AID 602310; Potency, µM (top dose mostly 46.1 µM), usual class: inhibitors; also: nearly all actives have a fitted effect of over 60% in size
Target sequence (Q9HC16 whole entry, looked up): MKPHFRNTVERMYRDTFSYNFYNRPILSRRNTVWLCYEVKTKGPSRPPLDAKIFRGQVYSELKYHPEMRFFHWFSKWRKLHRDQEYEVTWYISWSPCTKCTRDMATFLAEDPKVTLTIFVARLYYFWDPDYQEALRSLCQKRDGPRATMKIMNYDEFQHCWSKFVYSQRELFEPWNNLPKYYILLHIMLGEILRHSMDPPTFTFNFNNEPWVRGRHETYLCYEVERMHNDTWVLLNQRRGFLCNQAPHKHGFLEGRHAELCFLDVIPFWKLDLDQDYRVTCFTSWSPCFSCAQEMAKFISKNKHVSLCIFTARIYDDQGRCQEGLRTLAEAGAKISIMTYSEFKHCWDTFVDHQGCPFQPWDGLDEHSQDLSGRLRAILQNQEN
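Read-out is eYFP fluorescence (Ex 488/Em 500-530) from Vif-expressing HeLa A3G-eYFP cells; more signal means A3G escaped Vif-mediated degradation. Cells plated overnight, compound pinned in, incubated overnight at 37 deg C.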
Apoferritin bind: binds horse apoferritin like a general anesthetic; 350,000 compounds, 0.074% hits; Potency, µM (top dose mostly 77.5 µM), usual class: inhibitors; P02791; apoferritin/1-aminoanthracene competitive binding, fluorescence; also: nearly all actives have a fitted effect of over 20% in size
Target sequence (P02791 2-175 limits assumed): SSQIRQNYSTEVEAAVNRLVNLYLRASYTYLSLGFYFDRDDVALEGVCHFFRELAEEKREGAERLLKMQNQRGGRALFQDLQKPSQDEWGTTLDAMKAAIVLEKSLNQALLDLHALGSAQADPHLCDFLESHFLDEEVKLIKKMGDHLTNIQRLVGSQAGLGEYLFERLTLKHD
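In PBS, apoferritin at 10 uM is loaded with 1-AMA from a 50% saturated solution. After 10 min of compound exposure at ambient temperature, reduced 535 nm fluorescence indicates probe displacement.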
LDHA inh: inhibitors of human lactate dehydrogenase A; P00338; purified LDHA, NADH/diaphorase-resazurin fluorescence; hits give low values; activity change, % (values are at about 110 or 230 µM); 480,000 compounds, 0.15% hits; AID 1347041; in the data active = activity change below about -30%; inconclusive = mostly about -25% to -30%
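Human LDH5 (2 nM) was incubated with 0.06 mM NADH and 0.2 mM pyruvate for 5 min at room temperature in Tris pH 7.4. Remaining NADH was coupled through diaphorase/resazurin, and resorufin fluorescence was read at 0 and 20 min.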
Vif-APOBEC3F blk: blocks the Vif interaction with APOBEC3F | AID 602313 | HeLa A3F-eYFP + Vif (tagged APOBEC3F with the HIV-1 protein that degrades it), YFP fluorescence increase | Potency, µM (top dose mostly 46.1 µM) | 390,000 compounds, 0.2% hits; also: nearly all actives have a fitted effect of over 65% in size
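HeLa cells stably expressing A3F-eYFP plus Vif, plated and incubated overnight at 37 deg C, then exposed to compounds overnight at 37 deg C. Blocked degradation read as raised yellow fluorescence (Ex 488/Em 500-530).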
Hits are given with their value; . = inactive; ? = inconclusive; / = no result given. In the library only some 0.49% were active in any assay of this set; here they are far more common. Unless noted, calls follow the shape of the dose curve; as a rule, active = well fitted curve in the direction sought with a large enough effect; inconclusive = small, poorly fitted or top-dose-only effect, or another doubt; inactive = no such curve, though single readings can be large; an effect the other way counts as inactive or inconclusive.

SMILES	Epigenetic derep	Vif-A3G inh	Apoferritin bind	LDHA inh	Vif-APOBEC3F blk
Cc1nn(S(=O)(=O)c2ccc(Cl)cc2)c(C)c1S(=O)(=O)N1CCOCC1	/	.	.	.	.
CC(C)CN(c1ccccc1)S(=O)(=O)c1nnc(NC(=O)C2CCCCC2)s1	28µM	.	.	.	.
c1ccc(CCNc2nc3ccccc3s2)cc1	.	.	13µM	.	.
CC(NS(=O)(=O)c1ccsc1C(=O)O)C1CCCO1 (configuration not stated)	/	/	/	.	/
Cc1ccc(C)c(NC(=O)C(Nc2ccc3oc(C)nc3c2)c2ccccc2)c1 (configuration not stated)	/	/	/	.	/
CC1CCCN(C(=O)c2nn(C)c3c2CSc2ccccc2-3)C1 (configuration not stated)	/	.	?	.	.
Nc1nc(NCc2ccc(Cl)cc2Cl)c2[nH]cnc2n1	/	.	/	.	/
O=C(OCn1nnc2ccccc2c1=O)C1CCCCC1	.	.	40µM	.	.
Cc1ccc2c(C)c(C(=O)Nc3nc(-c4ccc(C)s4)ns3)oc2c1	/	/	/	-33	/
CCOc1ccc2c(c1)cc(C(=O)Nc1ccccc1OCC)n2C	/	/	/	-33	/
O=C1CN(c2ccc(F)cc2)C(=S)N1c1ccccc1	/	.	.	.	.
CC1=C/C(=N\NC(=S)NCc2ccccc2)CC1	12.6µM	.	.	.	?
CN1OC[C@@H]2CN(S(=O)(=O)c3cccc4ccccc34)[C@H](c3ccc(-c4ccccc4)cc3)C[C@@H]21	/	.	/	-30.3	.
Cc1onc(-c2c(F)cccc2Cl)c1C(=O)O/N=C(\N)c1ccc([N+](=O)[O-])o1	.	22µM	.	.	.
CCS(=O)(=O)c1ccc2oc(SCC(=O)NC3CCCC(C)C3C)nc2c1 (configuration not stated)	.	.	50µM	.	.
COc1ccc(COC(=O)C2CCN(S(=O)(=O)c3ccc(OC)c(OC)c3)CC2)cc1	/	.	/	.	.
CC(C)c1cccc(C(C)C)c1NC(=O)C1CC=CCC1 (configuration not stated)	/	/	/	-32	/
O=C(NC1CCCCCC1)c1cccc(N2CCCC2=O)c1	.	.	.	.	.
CCN(CC)c1ccc(/C=C/c2cccc[n+]2C)c(OC)c1	/	7.9µM	.	.	.
O=C(Nc1ccccc1)c1ccc(NCCc2ccccc2)c([N+](=O)[O-])c1	13µM	.	.	.	?
O=S(=O)(c1cccc2ccccc12)n1nnc2ccccc21	.	.	.	.	/
CCc1ccc(-n2c(SCC(=O)c3ccc4c(c3)NC(=O)CO4)nc3ccccc3c2=O)cc1	?	.	.	.	?
CCOc1ccc(CNC(=O)c2ccccc2NC(=O)c2nsc3ccccc23)cc1	.	.	.	.	7.9µM
CN(C)c1cccc(N=C2C=C(N3CCOCC3)CC(C)(C)C2)c1	.	.	.	-31	.
c1ccc2cc(Cn3ccnc3)ccc2c1	/	.	.	.	.
SMILES	Epigenetic derep	Vif-A3G inh	Apoferritin bind	LDHA inh	Vif-APOBEC3F blk
O=C(Nc1ccccc1)N(Cc1cccc(O)c1)C1CCC(O)CC1 (configuration not stated)	/	/	/	.	/
Cc1cc2nc3c(=O)n(C4CCCCC4)c(=O)[nH]c3nc2cc1N	.	8.9µM	.	.	11µM
CCN(CC)C(=O)CN(C1CCCCC1)S(=O)(=O)c1ccc(Br)cc1	/	/	/	-37	/
CC(=O)OCCNc1cc(N2CCN(C)CC2)c2noc3c2c1C(=O)c1ccccc1-3	.	?	.	.	?
COC(=O)c1sccc1NC(=S)Nc1ccccc1	.	.	.	.	.
Cc1cccc(C(=O)O/N=C2\CCS(=O)(=O)c3sccc32)c1	.	.	.	.	.
CC(=O)Nc1ccc2nc(NC(=O)c3ccc([N+](=O)[O-])o3)sc2c1	/	13µM	.	.	.
COc1cc(Cl)c(C)cc1NC(=O)CSc1ncc(S(=O)(=O)c2ccc(C(C)(C)C)cc2)c(=O)[nH]1	.	.	?	-39	.
Cc1c(NC(=O)/C(C#N)=C/c2ccc(-c3ccc(Cl)c(Cl)c3)o2)c(=O)n(-c2ccccc2)n1C	.	.	.	.	.
Cc1ccc(-c2ccc(=O)n(CC(=O)NCCc3ccc(Cl)cc3)n2)cc1	.	.	?	.	.
Cc1c(Cc2ccccc2)sc(/N=C/c2c(O)ccc3ccccc23)c1C(N)=O	.	.	?	.	8.91µM
Nc1nc(-c2ccc(Cl)cc2)nn1C(=O)c1ccco1	.	.	.	.	.
Cc1ccc2nc(Nc3cccc(Cl)c3C)c(-n3nc(C)cc3C)nc2c1	.	.	.	.	.
Nc1nc(-c2cccc(Br)c2)cs1	.	.	32µM	.	.
CN(Cc1ccccc1)C(=O)c1ccc(NC(=O)Cc2ccc(NC(=O)C3CCN(C(=O)C4CCCC4)CC3)cc2)cc1	/	.	/	.	.
CCCc1c(C(=O)N/N=C(\C)CCc2ccccc2)nnn1-c1nonc1N	/	.	.	.	.
COc1cc(N2CCCC2)c(OC)cc1/C=C(/C#N)c1ccc(Br)cc1	3.2µM	?	.	.	4µM
Cc1ccc(-c2nc3sc(C#N)c(N)n3c(=O)c2C#N)cc1	?	.	.	.	6.3µM
COc1ccc(S(=O)(=O)Nc2nc3ccccc3nc2Nc2ccc(C(=O)O)cc2)cc1	/	/	/	.	/
O=C(/C=C/c1ccco1)N1CCc2ccccc21	.	?	.	.	11µM
NCCNc1ccc2nnnn2n1	.	.	.	.	.
CN1CCN(Cc2cc(Cl)c3cccnc3c2OC(=O)c2cccs2)CC1	3.5µM	.	.	.	?
CCOC(=O)Nc1cccc2ccccc12	.	.	?	.	.
COc1cc2c3nnc(-c4ccc(F)cc4)c-3cn(Cc3cccc(F)c3)c2cc1OC	7.1µM	7.9µM	.	.	6.3µM
Cc1cc(C)c2cc3c(N)c(C(=O)N4CCOCC4)sc3nc2c1	.	.	.	.	?
SMILES	Epigenetic derep	Vif-A3G inh	Apoferritin bind	LDHA inh	Vif-APOBEC3F blk
CCN1CCN(CC(=O)N/N=C/c2cc(Br)cs2)CC1	/	.	.	-30	.
O=C(CSc1nnc(C2CC2)n1C1CC1)c1c[nH]c(C(=O)N2CCCC2)c1	/	/	/	-32	/
O=C(Nc1cc([N+](=O)[O-])ccc1O)c1cccc(C(=O)Nc2cc([N+](=O)[O-])ccc2O)c1	/	.	.	-35.0	.
COc1ccc(/C(O)=C/c2nc3ccccc3n(-c3ccccc3)c2=O)cc1	25µM	.	.	.	?
CCN(CC)S(=O)(=O)c1ccc(C(C)NCC(=O)Nc2ccccc2C(=O)NC2CC2)cc1 (configuration not stated)	/	.	/	.	.
COc1cc(C(=O)NCC(=O)NCCN2C(=O)S/C(=C\c3ccccc3Cl)C2=O)cc(OC)c1OC	/	.	/	.	.
CCN(CC)c1ccc2cc(-c3nc(-c4cc5ccccc5oc4=O)cs3)c(=O)oc2c1	/	7.1µM	/	.	.
Cc1sc2nc(CSCC(=O)Nc3ccccc3C#N)[nH]c(=O)c2c1C	.	.	.	.	13µM
COc1cccc(CN2CCN(Cc3cc(OC)c(OC)c(OC)c3)CC2)c1OC	/	.	.	-35	.
Cc1cccc(NC(=O)c2nc[nH]c2C(=O)N[C@@H](C)C(=O)OC(C)(C)C)c1	.	.	18µM	.	.
O=C1c2cccnc2-c2ncccc21	.	.	.	.	.
